From ChEMBL document CHEMBL1157539, “Thousands of chemical starting points for antimalarial lead identification” (Nature, 2010)

Tested on: HepG2
Assay: GSK_TCMDC: Percent inhibition of human HepG2 cell line. Test compounds present at 10uM.
Type: functional

Compound	Inhibition [%]
O=S(=O)(Nc1cccc(CCN2CCC(N3CCCCC3)CC2)c1)c1ccc(-c2ccccc2)cc1	76
COc1ccc(-c2ccc(NC(=O)c3cccc(Cl)c3)cc2)cc1CN(C)CCN(C)C.O=C(O)C(F)(F)F	22
O=C(Cc1cccc(O)c1)Nc1ccc(-c2cccc(-c3nc4cc(C(F)(F)F)ccc4[nH]3)c2)cc1	14
COc1ccc2nccc([C@@H](O)CN3CCC(NC(=O)C(c4cc5ccccc5o4)N4CCN(c5ccccc5)CC4)CC3)c2c1 (some centres not stated)	19
Cc1c(C)n(Cc2ccccc2)c2ncnc(OC3CCN(CC(=O)NCC4CC4)CC3)c12	17
Cc1cnc(CN(Cc2ccc(-c3ccc(CNCCc4ccc(S(C)(=O)=O)cc4)cn3)cc2)C(=O)c2ccc([N+](=O)[O-])c(C)c2)cn1.O=C(O)C(F)(F)F	0
COc1ccc(-c2nnc(Sc3ccc(C#N)c([N+](=O)[O-])c3)n2CC(C)C)cc1	3
O=C(/C=C/c1ccc(Cl)c(Cl)c1)N1CCC(CCCN2CCC(c3c[nH]c4ccc(O)cc34)CC2)CC1	60
COc1ccc(NC(=O)[C@H](Cc2ccccc2)Nc2cc(C)nc(NCCc3ccccc3)n2)cc1.O=C(O)C(F)(F)F	6
CC(C)(C)c1ccc(NC(=O)c2ccc(CN3CCCN(Cc4cccc(O)c4)CC3)cc2)cc1.O=C(O)C(F)(F)F	54
Br.CC1CCC2(CC1)N=C(N)N=C(N)N2OCc1ccc(Br)c2ccccc12 (configuration not stated)	46
Cc1ccc(C)c(NC(=O)CC2C(=O)N(c3ccccc3)C(=S)N2Cc2ccco2)c1 (configuration not stated)	9
